Bioassay records (PubChem BioAssay)
A selection: hits, their analogues and other compounds. The true share with any hit is near 4.7%.
TRHR agonist = activates the human TRH receptor | TRHR cells, calcium flux fluo-8, FDSS agonist mode | 0.18% of 360,000 active | activation, % at 2 µM; also: 0% is about no effect
Target sequence (P34981 whole entry, looked up): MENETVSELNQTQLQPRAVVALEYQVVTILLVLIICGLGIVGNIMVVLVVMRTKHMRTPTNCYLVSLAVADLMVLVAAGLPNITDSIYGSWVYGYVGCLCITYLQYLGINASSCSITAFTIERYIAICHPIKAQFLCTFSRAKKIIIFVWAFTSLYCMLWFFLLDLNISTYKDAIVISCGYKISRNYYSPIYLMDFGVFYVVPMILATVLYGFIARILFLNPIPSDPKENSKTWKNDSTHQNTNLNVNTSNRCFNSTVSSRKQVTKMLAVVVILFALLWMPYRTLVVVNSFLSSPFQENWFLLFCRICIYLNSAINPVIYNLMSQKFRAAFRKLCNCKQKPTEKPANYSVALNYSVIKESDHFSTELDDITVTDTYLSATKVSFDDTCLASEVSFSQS
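Fluo-8-loaded TRHR cells; 10 s baseline, compound added, kinetic Ca2+ fluorescence read 1/s, agonist mode.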
TRHR PAM = TRH receptor (human) allosteric enhancement | TRHR cells, fluo-8 calcium fluorescence, EC20 TRH enhancement | enhancement, % at 2 µM | 0.66% of 360,000 active | AID 493056; in the data active = enhancement above about 30%; also: 0% is about no effect
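TRHR-expressing cells loaded with fluo-8 calcium dye were read kinetically (ex 480/em 530) during compound addition, then stimulated with an EC20 of TRH (10 nM final). Enhancement of the Gq-mediated intracellular calcium response was scored.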
D1 ag = activates the human D1 dopamine receptor. HEK293 T-REx D1 cells, calcium flux, agonist mode. activation, % at 2 µM. 1% of 360,000 active. AID 504660; also: 0% is about no effect
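Inducible HEK293 T-REx D1 cells, force-coupled to calcium signalling, were plated at 4000 cells/well with tetracycline and held overnight at 30 C. After no-wash calcium dye loading, compound-evoked calcium rise over 180 s flagged agonists.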
D1 antag = antagonists of human D1 dopamine receptor; P21728; HEK293 TREx D1 cells, calcium flux, dopamine EC80; hits give low values; activity change, negative = inhibition, % at 10 µM; 3.2% of 360,000 active; AID 504652; in the data active = activity change below about -30%; also: % is scaled to controls: 0 for no effect and ±100 for the full control effect
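Kinetic fluorescence of a calcium dye serves as the read-out. D1-expressing Hek293 Trex cells, induced overnight at 30 C, are exposed to compound for 180 s before an EC80 dopamine addition, then read 180 s further.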
D1 potentiator = human D1 dopamine receptor positive modulation; P21728; HEK293 TREx D1 cells, calcium flux, dopamine EC20 potentiation; potentiation, % at 10 µM; 0.036% of 360,000 active; AID 504651; in the data active = potentiation above about 30%; also: 0% is about no effect
Active calls of the source: *; nt = no result given. Rule as the data show it, unless noted: active = activation above about 30%; inactive = the rest.

SMILES	TRHR agonist	TRHR PAM	D1 ag	D1 antag	D1 potentiator
Cc1ccc(CN2CCN(C3CCN(C(=O)c4ccccc4)CC3)C(=O)C2=O)cc1	0	-1	3	10	0
COc1ccc(-c2cn3cccnc3n2)cc1NC(=O)Nc1ccc(Cl)cc1	-1	-2	0	-1	-5
N/C(=N\OC(=O)c1ccccc1)c1cccnc1	1	-1	3	-50*	2
CC1Cc2ccccc2N1S(=O)(=O)c1nnc(NC(=O)c2ccccc2Br)s1 (stereo not given)	0	-3	7	7	-4
CCc1nn2c(=O)cc(COC(=O)CNC(=O)COc3ccc(C)cc3)nc2s1	-1	-7	1	-52*	-10
Cc1ccccc1OCC(=O)OCC(=O)c1ccc(OCc2ccccc2)cc1	0	-5	55*	16	-4
Cc1ccc(C(=O)NC(=S)NNC(=O)c2ccccc2)cc1	31*	-3	200*	-42*	-5
CCOc1ccc(-n2c(SCc3ccccc3)nc3c([nH]c4ccccc43)c2=O)cc1	1	-1	1	-5	1
CC(C)C(NS(=O)(=O)c1ccccc1F)C(=O)N1CCc2ccccc2C1 (stereo not given)	0	-7	0	-37*	-9
Cc1[nH]cnc1CSCCN	-1	7	3	11	-4
CCCN(CCC)Cc1c(C(=O)N/N=C/c2cccs2)nnn1-c1nonc1N	-1	-5	3	-16	-9
Cc1ccc(CNC(=O)COc2cccc3c2OC(C)(C)C3)cc1	0	25	8	-8	-3
O=C(NC(=S)NNC(=O)c1ccccc1O)c1ccccc1	3	1	2	-9	-1
c1cncc(CSc2ccc(-c3ccc4c(c3)OCO4)nn2)c1	-1	2	6	-39*	-3
Cc1ccc(C(=O)CC2(O)C(=O)N(Cc3ccccc3Cl)c3ccccc32)o1 (stereo not given)	0	0	-1	-31*	11
CCN1CCN(c2cc(C)c3cc(NC(=O)c4ccccc4F)ccc3n2)CC1	0	-2	-1	-5	0
COC(=O)c1ccc(N)c(N=CC2=C(O)CC(C)(C)CC2=O)c1	3	3	10	3	-4
CC(C)Cn1cnc2c1c(=O)[nH]c(=O)n2Cc1ccccc1	-1	6	2	-47*	-2
O=C(CN1C(=O)NC2(CCCC2)C1=O)OCc1ccccc1	0	-10	0	-16	-6
COc1ccc(C)cc1NC(=O)CN(C)C1CCCCC1	0	0	4	13	-2
CCc1nc(=O)c(-c2ccccc2)c(C)n1-c1ccccc1	0	37*	-2	8	2
COCCn1c(-c2ccco2)csc1=Nc1cccnc1	0	-2	1	6	1
COc1ccc(OCc2ccc(-c3nc(C#N)c(NCc4ccc(F)cc4)o3)o2)cc1	0	3	2	3	1
Cc1ccc(C(=O)C(C)OC(=O)Cn2[nH]c(=O)c3ccccc3c2=O)cc1C (stereo not given)	0	3	5	-3	-2
Cn1nnnc1Sc1ncnc2scc(-c3cccs3)c12	1	0	0	-28	1
SMILES	TRHR agonist	TRHR PAM	D1 ag	D1 antag	D1 potentiator
Cc1ccc(Nc2cc(C)c3c(O)cccc3n2)cc1C	10	-1	35*	-49*	-18
O=C(CSc1nc(=O)[nH]c2c1CCCC2)NCc1ccc(F)cc1	0	-1	-1	nt	-1
O=C(Nc1cccnc1)c1cc2c(s1)-c1ccccc1OC2	-1	2	9	-46*	-18
COc1ccc(-c2nn3c(-c4ccc(C)cc4)nnc3c3ccccc23)cc1	0	0	0	10	-5
CCN(CC)c1cc(C)c2cc(NC(=O)/C=C/c3ccccc3Cl)ccc2n1	0	10	1	8	-1
Cc1nc2c(-c3ccccc3)c(C)nn2c(C)c1CCC(=O)NCc1cccc(Cl)c1	0	4	1	7	-7
CC(=O)Nc1ccc(/C=N/N2C(=O)NC(C)(c3ccc(OC(F)F)cc3)C2=O)cc1 (stereo not given)	8	-8	96*	-50*	-12
CN1CCN(C(=S)Nc2ccc([N+](=O)[O-])cc2)CC1	-1	-2	2	-33*	0
O=C(NCCCn1ccnc1)c1cn(-c2ccccc2)nc1-c1ccccc1	0	-1	1	-83*	-8
COc1ccccc1CNC(=O)c1ccc(N2CCCC2)c(NC(=O)NCc2ccccc2)c1	-1	-6	5	12	0
COc1ccc(-c2cc3ccc(OCC(N)=O)cc3oc2=O)cc1OC	1	3	2	7	-2
CCOC(=O)Cn1c(=O)oc2ccc(C)cc21	0	-5	3	13	9
CCN(CC(=O)Nc1c(F)cccc1F)C(=O)c1ccc2c(=O)n3c(nc2c1)CCC3	1	1	0	0	-1
Cc1ccc(SCC(=O)OCC(=O)N(C)CC(=O)Nc2ccc(F)cc2)cc1C	0	35*	53*	62	8
N#CC1=C(N)N(c2ccccc2)C(c2cccc([N+](=O)[O-])c2)C1(C#N)C#N (stereo not given)	0	1	-1	-30*	-10
Cc1ccccc1N(C(=O)Cn1nnc(-c2ccc(F)cc2)n1)C(C(=O)NC(C)(C)C)c1ccncc1 (stereo not given)	1	-12	14	-35*	-4
O=C(CSc1cc([N+](=O)[O-])cc(S(=O)(=O)Cc2ccccc2)c1)NC1CC1	0	-1	2	-40*	-9
O=C(OCc1ccc([N+](=O)[O-])cc1)C1CC(=O)N(CCc2ccccc2)C1 (stereo not given)	0	2	7	-40*	-4
COc1ccc(/C=C/C(=O)OCC(=O)NC2CCCC2)cc1	0	1	2	-17	-3
COc1ccccc1N1CCN(c2ncnc3c2cnn3C)CC1	0	9	-1	11	1
Cc1ccccc1CNC(=O)C1CCCN(c2nnc(C)c3c(C)n(-c4ccccc4)nc23)C1 (stereo not given)	0	-2	11	16	46*
Cc1ccccc1NC(=O)CSc1nc(-c2cccs2)nc2cc(=O)[nH]n12	0	4	2	-37*	8
O=C1c2ccccc2-c2cccc(NS(=O)(=O)c3ccc(C(F)(F)F)cc3)c21	15	1	55*	3	0
CCCCCCc1cc2cc(S(=O)(=O)c3ccc(F)cc3)c(=O)oc2cc1O	17	7	23	-13	-4
O=C(NCCNC(=O)c1ccc(Br)o1)c1ccc(Br)o1	3	38*	14	5	1
CNC[C@H](O)c1ccc(O)c(O)c1	-1	-4	3	9	1
CC(C)(C)C1CCc2c(sc(NC(=O)CCC(=O)O)c2C(=O)Nc2ccccc2C(F)(F)F)C1 (stereo not given)	-1	7	-2	-6	0
Cc1c(C2=CCN(S(=O)(=O)c3ccc(CC(C)C)cc3)CC2)c2ccccc2n1CC(=O)N1CCCC1	-2	5	38*	24	-1
